TTR transcr act: TTR transcription activators in neuroblastoma reporter cells, primary screen, cell-based, luminescence, SH-SY5Y, TTR promoter Gaussia luciferase; 100% = recombinant luciferase protein wells; activation, % at 16.7 µM; hit rate 1.3% among 92,000; AID 1117267, 2014;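 active = activation above the mean of all tested compounds plus 3 SD, cut at about 9.5% in these data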;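 note: cells exposed to compounds for one day before reading; 0% = median of all test compound wells on the plate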
TTR inh HuH7: TTR promoter reporter inhibitors in hepatoma cells, counter-screen for TTR transcription activator project, cell-based, luminescence, HuH7 hepatoma | shares compounds with TTR transcr act | HuH7 TTR promoter-Gaussia luciferase reporter | inhibition, % at 16.7 µM | hit rate 4% among 1,100;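 active = average inhibition above the solvent-only control wells' mean plus 3 SD, cut at about 15% in these data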;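 note: 0% = cells with DMSO only and 100% = cells with inhibitor control FD; inhibitors lower well luminescence so higher value means more inhibition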
TTR act confirm: TTR transcription activators, retest, confirmation, cell-based, luminescence, SH-SY5Y, triplicate; SHSY5Y TTR promoter Gaussia luciferase; 100% = purified Lucia enzyme wells, no cells; 1,100 tested, under 10 active; activation, % at 16.7 µM; AID 1117280, 2014; shares compounds with TTR transcr act;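 active = mean activation above a set limit taken from the earlier primary screen, cut at about 11% in these data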;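 note: 0% = DMSO-treated cells and 100% = recombinant Lucia luciferase without cells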
Active calls of the source: *. The entries come from a sample that favours hits as a whole.

SMILES	TTR transcr act	others
COc1ccc([C@H]2N[C@]3(CCCN(Cc4cccn4C)C3=O)[C@H]3C(=O)N(C)C(=O)[C@@H]23)cc1	-0.4
FC(F)(F)c1ccccc1NC(=S)OCCN1CCCC12CCC(c1ccccc1)CC2 (configuration not stated)	0.7
COc1ccc(C2CC(=O)Nc3cc(OC)c(OC)cc32)cc1 (configuration not stated)	0.0
COc1cccc(N2CCN(c3ccc4nnc(CCC(=O)Nc5ccccn5)n4n3)CC2)c1	-1.4
CCN1C(=O)[C@H]2[C@@H](c3ccc(OC)cc3)N[C@]3(CCCN(Cc4ccco4)C3=O)[C@H]2C1=O	3.7
CCC1(CC)C(=O)Nc2ccccc21	5.9
O=C(CSCc1ccc(Cl)cc1)NCc1ccccn1	11.6*	TTR inh HuH7=-14.7;TTR act confirm=0.9
Cn1cnnc1SCc1ccccc1	18.2*	TTR inh HuH7=-10.7;TTR act confirm=-0.4
CC1CC(C)CN(CC(O)COCc2ccccc2)C1 (configuration not stated)	3.3
Cc1ccc(S(=O)(=O)NC(=O)C2(C)CCN2C(=O)C2CC2)cc1 (configuration not stated)	1.8
COc1cc(CCN(C(=O)c2cc3ccccc3[nH]2)C(C)c2nc3ccccc3[nH]2)cc(OC)c1 (configuration not stated)	12.9*	TTR inh HuH7=-21.9;TTR act confirm=-0.4
COc1ccc(-c2c(C(=O)c3ccccc3)[nH]c(N)c2C(=O)c2c[nH]c3ccccc23)cc1OC	0.9
Cc1nc(SCCC(C)C)c([N+](=O)[O-])[nH]1	-1.3
COCCNC(=O)C1(C)CCCN(Cc2ccc(-c3ccccc3)o2)C1 (configuration not stated)	-0.8
C[C@@H]1CN([C@H](C)CO)C(=O)CCCn2cc(nn2)CO[C@H]1CN(C)C(=O)Nc1cccc(Oc2ccccn2)c1	1.3
C[C@H]1C=C(C(=O)NCc2nc3ccccc3[nH]2)O[C@@H](OCCCCO)C1	8.9
O=S(=O)(NCCc1csc(-c2cccnc2)n1)c1cccc(F)c1	2.4
C[C@H](CO)N1C[C@H](C)[C@@H](CN(C)C(=O)c2ccc(F)cc2)Oc2cc(Br)ccc2S1(=O)=O	0.6
CC1CCN(c2ccc3c(c2)S(=O)(=O)c2cccc(C(=O)NC4CC4)c2C3=O)CC1	4.7
Cc1ccc(-c2c(NC(=O)c3ccc(F)cc3)nc3ncccn23)cc1	-1.3
CCn1c(NCc2ccc3c(c2)OCO3)nc2ccccc21	6.2
O=C(Nc1cccc2nsnc12)c1cc2c(cc1Cl)Sc1nccn1S2(=O)=O	-0.7
CCOC(=O)c1sc2nc(C)nc(N3CCN(S(=O)(=O)c4ccccc4)CC3)c2c1C	-0.9
COc1ccccc1C(=O)Nc1cccc(SC)c1	0.0
CCOc1ncccc1C(=O)Nc1ccccc1N1CCOCC1	-2.0
SMILES	TTR transcr act	others
CCCCOCCCNC(=O)C[C@@H]1C[C@@]2(C(=O)OC)CC(C)(C)CC=C2N(Cc2ccc3c(c2)OCO3)C1=O	-2.0
CC1C(=O)N(Cc2cn(CCC3OCCO3)nn2)CCS(=O)(=O)N1Cc1ccc(-c2ccc(Cl)c(Cl)c2)cc1 (configuration not stated)	-3.0
Cn1ccc2c(-c3ccc4[nH]ccc4c3)cc3c(c21)C1CCC3O1 (configuration not stated)	-1.1
Cn1cnc(Sc2ncnc3nc[nH]c23)c1[N+](=O)[O-]	37.9*	TTR inh HuH7=0.2;TTR act confirm=-0.5
COc1cccc(NC(=O)c2ccc3nc(C)sc3c2)c1	0.0
COc1ccc(CCNC(=O)COC(=O)c2ccccn2)cc1	-2.0
Cc1ccc2nc(SCC(=O)N3CCCC3)[nH]c2c1	1.9
C/C(=N\NC(=O)c1cccs1)c1cccnc1	9.9*	TTR inh HuH7=-4.8;TTR act confirm=0.2
O=c1ccn(C2CC(O)C(COC(c3ccccc3)(c3ccccc3)c3ccccc3)O2)c(=O)[nH]1 (configuration not stated)	-3.4
CC(C)C[C@@H](COCc1ccc(C(F)(F)F)cc1)N1CCN(C(=O)c2ccc(C(F)(F)F)cc2)CCC1=O	-1.7
CC1CCN(C(=O)c2ccc(NS(=O)(=O)c3ccc4[nH]c(=O)[nH]c4c3)cc2)CC1	2.7
O=P(c1ccccc1)(c1ccccc1)c1cnc2ccccn12	1.8
O=C(NCc1nc2ccccc2[nH]1)C1=C[C@H](C2CCCCC2)C[C@H](OCCCCO)O1	3.1
Cc1cc([N+](=O)[O-])nn1CCCC(=O)NCc1ccccc1	-0.8
COc1ccc(/C=N/NC(=O)c2cc(C34CC5CC(CC(C5)C3)C4)[nH]n2)cc1OC	4.9
O=[N+]([O-])c1ccc(N2CCN(Cc3ccccc3)CC2)c2c1no[n+]2[O-]	-6.4
COc1ccc(COC[C@H](C)N2C[C@@H](C)[C@H](CN(C)S(=O)(=O)c3ccc(F)cc3)OCCCC[C@H](C)Oc3ccc(NC(=O)Nc4ccccc4)cc3C2=O)cc1	-1.8
CN(C)C(CNC(=O)Cc1cccc(C(F)(F)F)c1)c1ccccc1 (configuration not stated)	14.8*	TTR inh HuH7=-11.8;TTR act confirm=0.4
C[C@@H]1NS(=O)(=O)[C@H]2C[C@@H]3C=C[C@]2(O3)[C@H]1OC(=O)c1ccc(C(C)(C)C)cc1	0.4
C[C@H]1[C@H](c2ccccc2)OC(O)([C@H](Cc2ccccc2)NC(=O)OC(C)(C)C)CN1C (some centres not stated)	-0.2
COc1cc(C(=O)N2CCN(C(=O)C3COc4ccccc4O3)CC2)cc(OC)c1OC (configuration not stated)	0.3
Nc1ccccc1C(=O)NC1CCCNC1=O (configuration not stated)	2.9
Cc1cc(C)n2nc(-c3cccc(Br)c3)cc2n1	0.1
COc1ccc(C(=O)CN2C(=O)NC3(CCCc4ccccc43)C2=O)c(OC)c1 (configuration not stated)	0.8
CCCOc1ccc(C(C)=O)cc1Cc1c(O)nc(SC)[nH]c1=O	-1.8
SMILES	TTR transcr act	others
Cn1cnnc1SCc1ccc(C(=O)NN)cc1	-0.9
C[C@H]1[C@@H](N(C)CC2CCCCC2)CC[C@@]23CCCN2C(=O)CCC[C@@H]13	4.3
Cc1cccc(N2CCN(S(=O)(=O)c3ccc4c(c3)CCN4C(=O)CCC(=O)O)CC2)c1C	1.4
Cc1ccc(C(=O)O/N=C2\CCCc3ccccc32)cc1	22.6*	TTR inh HuH7=-2.2;TTR act confirm=0.2
O=C(O)CCc1ccc(-c2ccccc2)n1NC(=O)c1ccco1	21.6*	TTR inh HuH7=-18.7;TTR act confirm=0.4
CCOc1cc(/C=C(\C#N)C(=O)NCC2CCCO2)ccc1O (configuration not stated)	6.2
COc1ccc(NC(=O)Cn2nnc(C(=O)NCc3cccs3)c2N)c(OC)c1	2.3
O=C(COC(=O)c1ccc(Cl)nc1)Nc1ccc(S(=O)(=O)N2CCCC2)cc1	20.0*	TTR inh HuH7=-0.6;TTR act confirm=-0.8
CCOc1ccccc1NC(=O)c1cc(Cl)ccc1NC(=O)c1ccco1	12.1*	TTR inh HuH7=-10.8;TTR act confirm=0.4
CCCCCCCCN1C(=O)[C@@H](CC(=O)NCC2CCCCC2)C[C@@]2(C(=O)OC)C1=C[C@H](C(C)C)O[C@@H]2C1CC1	0.7
Cc1ccc(Nc2cc(=O)[nH]c(=O)[nH]2)cc1Cl	9.7*	TTR inh HuH7=-2.8;TTR act confirm=-0.8

Screens as filed in PubChem BioAssay.
